Experimental data taken from the supplement of paper PMC11001985.
A number with no mark means an inactive call.

Each target was assayed with C#CCNC(=O)CCSSCCC(=O)NCCc1ccc(C=O)c(C=O)c1 (assay: lysine labeling ratio R10:1 (500 µM / 50 µM probe), SILAC-ABPP in living cells; higher = lower intrinsic lysine reactivity toward the probe, active = 2 or less). Settings: HeLa; probe concentrations 500 vs 50 µM.
Description: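 Living HeLa cells (SILAC light/heavy) in PBS at room temperature were labeled with 50 µM versus 500 µM of the lysine-reactive, reductant-cleavable probe OPA-S-S-alkyne (SILAC labeling time not stated). Probe-modified peptides were CuAAC-biotinylated, captured on neutravidin and eluted with DTT/IAA, then quantified by LC-MS/MS. R = median peptide ratio per lysine (500/50 µM), combined over 3 forward and 3 reverse SILAC replicates. Ratios are capped at 20; R < 2 = hyper-reactive.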

UniProt Q15149, sequence (Q15149 whole entry): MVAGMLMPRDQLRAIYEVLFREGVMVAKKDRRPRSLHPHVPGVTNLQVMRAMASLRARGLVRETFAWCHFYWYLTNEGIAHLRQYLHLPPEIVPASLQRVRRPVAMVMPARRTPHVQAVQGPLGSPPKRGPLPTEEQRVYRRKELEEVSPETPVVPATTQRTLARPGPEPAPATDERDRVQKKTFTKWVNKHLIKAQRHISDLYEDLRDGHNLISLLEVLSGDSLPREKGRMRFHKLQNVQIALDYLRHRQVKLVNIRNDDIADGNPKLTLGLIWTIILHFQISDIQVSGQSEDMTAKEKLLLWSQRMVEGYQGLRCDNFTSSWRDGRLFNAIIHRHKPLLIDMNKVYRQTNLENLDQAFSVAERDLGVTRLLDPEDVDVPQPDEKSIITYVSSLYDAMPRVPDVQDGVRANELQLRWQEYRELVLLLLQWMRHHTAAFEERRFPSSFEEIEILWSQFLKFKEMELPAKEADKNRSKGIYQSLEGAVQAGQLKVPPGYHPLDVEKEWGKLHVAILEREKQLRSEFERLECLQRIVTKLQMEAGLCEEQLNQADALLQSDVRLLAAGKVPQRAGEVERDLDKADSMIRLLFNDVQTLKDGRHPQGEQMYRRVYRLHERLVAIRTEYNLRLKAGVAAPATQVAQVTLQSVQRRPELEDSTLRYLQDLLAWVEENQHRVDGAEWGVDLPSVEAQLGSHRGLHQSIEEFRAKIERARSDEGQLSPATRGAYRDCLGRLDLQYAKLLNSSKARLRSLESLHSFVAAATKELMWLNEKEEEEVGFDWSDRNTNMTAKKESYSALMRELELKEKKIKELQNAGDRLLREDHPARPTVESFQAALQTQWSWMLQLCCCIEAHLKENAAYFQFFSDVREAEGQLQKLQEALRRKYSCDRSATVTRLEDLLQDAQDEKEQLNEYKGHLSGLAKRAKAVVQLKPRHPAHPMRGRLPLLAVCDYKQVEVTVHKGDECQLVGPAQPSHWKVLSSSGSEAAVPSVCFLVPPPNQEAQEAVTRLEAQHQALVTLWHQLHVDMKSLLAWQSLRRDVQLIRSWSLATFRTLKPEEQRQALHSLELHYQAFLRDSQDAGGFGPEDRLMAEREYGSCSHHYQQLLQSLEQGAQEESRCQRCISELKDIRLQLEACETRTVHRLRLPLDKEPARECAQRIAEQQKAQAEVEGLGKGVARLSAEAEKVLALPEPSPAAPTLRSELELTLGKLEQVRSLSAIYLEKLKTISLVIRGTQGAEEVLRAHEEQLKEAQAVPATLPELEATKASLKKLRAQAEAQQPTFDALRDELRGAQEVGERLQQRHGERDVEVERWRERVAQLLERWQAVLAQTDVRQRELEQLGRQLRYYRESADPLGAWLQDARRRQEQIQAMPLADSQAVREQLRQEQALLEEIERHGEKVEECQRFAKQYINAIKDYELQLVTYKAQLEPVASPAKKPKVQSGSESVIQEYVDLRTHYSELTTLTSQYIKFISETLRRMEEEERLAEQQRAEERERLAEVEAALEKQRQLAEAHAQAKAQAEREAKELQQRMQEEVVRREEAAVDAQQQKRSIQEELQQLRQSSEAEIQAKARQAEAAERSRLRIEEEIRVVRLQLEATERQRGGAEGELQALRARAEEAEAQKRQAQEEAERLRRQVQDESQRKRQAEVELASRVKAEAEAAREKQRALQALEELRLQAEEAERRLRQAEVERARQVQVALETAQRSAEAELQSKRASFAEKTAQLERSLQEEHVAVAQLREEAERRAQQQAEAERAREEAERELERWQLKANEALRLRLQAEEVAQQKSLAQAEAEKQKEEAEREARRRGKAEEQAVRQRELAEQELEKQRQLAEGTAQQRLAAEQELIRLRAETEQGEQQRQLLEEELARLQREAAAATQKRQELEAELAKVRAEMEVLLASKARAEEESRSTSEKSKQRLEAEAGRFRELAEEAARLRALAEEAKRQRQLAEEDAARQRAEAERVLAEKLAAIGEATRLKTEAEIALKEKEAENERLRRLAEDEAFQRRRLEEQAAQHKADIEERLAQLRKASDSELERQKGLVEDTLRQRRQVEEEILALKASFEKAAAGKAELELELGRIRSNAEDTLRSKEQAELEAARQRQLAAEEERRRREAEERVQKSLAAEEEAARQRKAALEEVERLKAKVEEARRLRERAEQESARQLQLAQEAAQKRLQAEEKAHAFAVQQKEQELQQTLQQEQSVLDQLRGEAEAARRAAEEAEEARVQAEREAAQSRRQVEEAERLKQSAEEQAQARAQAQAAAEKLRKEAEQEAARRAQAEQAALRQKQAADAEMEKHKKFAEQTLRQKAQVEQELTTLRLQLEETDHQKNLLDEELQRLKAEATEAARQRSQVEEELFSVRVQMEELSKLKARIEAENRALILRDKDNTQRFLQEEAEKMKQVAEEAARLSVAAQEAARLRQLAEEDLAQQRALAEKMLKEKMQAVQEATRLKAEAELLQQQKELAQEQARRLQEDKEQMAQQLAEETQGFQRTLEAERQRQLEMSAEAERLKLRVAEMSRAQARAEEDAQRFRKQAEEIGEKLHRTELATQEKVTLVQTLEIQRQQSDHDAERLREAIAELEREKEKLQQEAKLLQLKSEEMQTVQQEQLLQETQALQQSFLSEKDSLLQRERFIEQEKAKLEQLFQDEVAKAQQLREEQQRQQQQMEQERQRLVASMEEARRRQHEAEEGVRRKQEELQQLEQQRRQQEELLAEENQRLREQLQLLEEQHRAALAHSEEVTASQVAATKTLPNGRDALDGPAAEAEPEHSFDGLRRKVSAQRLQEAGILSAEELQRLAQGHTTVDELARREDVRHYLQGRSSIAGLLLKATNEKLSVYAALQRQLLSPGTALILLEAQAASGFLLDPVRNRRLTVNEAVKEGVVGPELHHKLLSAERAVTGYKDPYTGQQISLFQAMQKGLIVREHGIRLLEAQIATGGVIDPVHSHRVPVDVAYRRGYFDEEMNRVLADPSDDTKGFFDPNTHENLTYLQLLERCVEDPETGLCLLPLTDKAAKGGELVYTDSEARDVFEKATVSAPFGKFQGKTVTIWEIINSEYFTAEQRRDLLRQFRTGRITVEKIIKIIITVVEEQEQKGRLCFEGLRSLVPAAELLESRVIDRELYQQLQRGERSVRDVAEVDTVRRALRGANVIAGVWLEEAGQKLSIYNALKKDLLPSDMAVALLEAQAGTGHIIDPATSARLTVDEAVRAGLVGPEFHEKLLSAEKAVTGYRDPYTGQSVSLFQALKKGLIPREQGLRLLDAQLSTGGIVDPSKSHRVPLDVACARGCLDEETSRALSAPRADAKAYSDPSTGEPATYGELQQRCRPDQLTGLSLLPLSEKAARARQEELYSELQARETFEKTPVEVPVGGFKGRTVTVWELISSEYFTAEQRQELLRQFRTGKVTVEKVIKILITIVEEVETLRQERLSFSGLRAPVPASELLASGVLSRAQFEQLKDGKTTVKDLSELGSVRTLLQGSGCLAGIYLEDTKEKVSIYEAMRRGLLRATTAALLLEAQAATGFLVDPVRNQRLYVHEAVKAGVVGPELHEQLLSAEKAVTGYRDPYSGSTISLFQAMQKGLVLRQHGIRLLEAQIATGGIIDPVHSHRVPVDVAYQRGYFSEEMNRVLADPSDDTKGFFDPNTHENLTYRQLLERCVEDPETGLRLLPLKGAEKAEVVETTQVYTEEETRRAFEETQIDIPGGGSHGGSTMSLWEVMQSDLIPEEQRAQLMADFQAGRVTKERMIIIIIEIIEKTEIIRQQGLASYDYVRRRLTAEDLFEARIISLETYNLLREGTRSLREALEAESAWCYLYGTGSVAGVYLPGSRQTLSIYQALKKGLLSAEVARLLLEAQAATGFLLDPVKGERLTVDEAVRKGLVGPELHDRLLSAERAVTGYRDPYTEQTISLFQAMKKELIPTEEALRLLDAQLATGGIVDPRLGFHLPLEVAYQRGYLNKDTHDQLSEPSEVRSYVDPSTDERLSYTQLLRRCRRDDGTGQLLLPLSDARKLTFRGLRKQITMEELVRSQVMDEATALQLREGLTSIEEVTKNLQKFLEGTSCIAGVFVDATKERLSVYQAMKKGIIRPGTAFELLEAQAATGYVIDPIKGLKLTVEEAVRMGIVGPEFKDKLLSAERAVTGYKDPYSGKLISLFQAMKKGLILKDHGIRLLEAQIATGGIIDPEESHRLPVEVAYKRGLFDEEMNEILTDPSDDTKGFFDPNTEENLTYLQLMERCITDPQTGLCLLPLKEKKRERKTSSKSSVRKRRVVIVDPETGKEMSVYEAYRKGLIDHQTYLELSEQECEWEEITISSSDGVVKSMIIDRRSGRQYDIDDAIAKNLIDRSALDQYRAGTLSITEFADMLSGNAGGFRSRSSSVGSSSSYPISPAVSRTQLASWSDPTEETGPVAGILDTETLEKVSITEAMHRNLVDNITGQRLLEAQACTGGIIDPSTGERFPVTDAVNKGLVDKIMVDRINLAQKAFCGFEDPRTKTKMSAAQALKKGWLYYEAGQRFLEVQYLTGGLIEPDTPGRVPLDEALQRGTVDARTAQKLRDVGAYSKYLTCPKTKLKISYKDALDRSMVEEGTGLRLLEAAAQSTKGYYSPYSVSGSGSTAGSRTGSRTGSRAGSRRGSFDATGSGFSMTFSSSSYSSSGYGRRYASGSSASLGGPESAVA
UniProt Q02818, sequence (Q02818 whole entry): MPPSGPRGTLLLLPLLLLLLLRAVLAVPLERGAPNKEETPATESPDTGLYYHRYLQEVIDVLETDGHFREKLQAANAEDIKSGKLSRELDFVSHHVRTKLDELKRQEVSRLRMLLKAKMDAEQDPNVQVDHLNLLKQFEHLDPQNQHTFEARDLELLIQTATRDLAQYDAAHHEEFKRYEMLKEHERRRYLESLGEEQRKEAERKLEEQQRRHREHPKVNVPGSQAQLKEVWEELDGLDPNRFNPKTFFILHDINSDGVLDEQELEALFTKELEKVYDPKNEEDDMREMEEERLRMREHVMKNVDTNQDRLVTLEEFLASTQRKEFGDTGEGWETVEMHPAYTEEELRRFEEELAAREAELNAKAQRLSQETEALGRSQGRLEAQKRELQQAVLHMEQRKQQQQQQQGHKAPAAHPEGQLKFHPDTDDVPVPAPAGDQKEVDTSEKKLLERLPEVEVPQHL

Target | lysine labeling ratio R10:1
CACNA2D1 (lysine site: K634) (UniProt P54289) | 3.07
CACNA2D1 (lysine site: K577) (UniProt P54289) | 4.82
MAN1B1 (lysine site: K354) (UniProt Q9UKM7) | 2.81
STOM (lysine site: K235) (UniProt P27105) | 4.28
RPS19 (lysine site: K97) (UniProt P39019) | 1.48 (active)
RPS19 (lysine site: K7) (UniProt P39019) | 4.55
SPTAN1 (lysine site: K1432) (UniProt Q13813) | 0.77 (active)
CD63 (lysine site: K162) (UniProt P08962) | 4.92
ITGA6 (lysine site: K569) (UniProt P23229) | 2.54
UniProt Q15149 (lysine site: K2411) | 4.67
PDIA4 (lysine site: K366) (UniProt P13667) | 1.22 (active)
UniProt Q9UHN6 (lysine site: K887) | 1.21 (active)
FLNA (lysine site: K724) (UniProt P21333) | 1.76 (active)
ATAD3B (lysine site: K183) (UniProt Q5T9A4) | 1.8 (active)
UGDH (lysine site: K107) (UniProt O60701) | 1.1 (active)
EPHB4 (lysine site: K486) (UniProt P54760) | 4.21
GNS (lysine site: K502) (UniProt P15586) | 0.59 (active)
UniProt Q15149 (lysine site: K1923) | 1.36 (active)
KTN1 (lysine site: K1240) (UniProt Q86UP2) | 5.6
HNRNPU (lysine site: K697) (UniProt Q00839) | 0.915 (active)

Target | lysine labeling ratio R10:1
HNRNPC (lysine site: K170) (UniProt P07910) | 2.35
TXLNA (lysine site: K256) (UniProt P40222) | 3.67
TFRC (lysine site: K205) (UniProt P02786) | 2.81
ROBO1 (lysine site: K224) (UniProt Q9Y6N7) | 0.52 (active)
ALDOC (lysine site: K111) (UniProt P09972) | 6.08
DST (lysine site: K3977) (UniProt Q03001) | 1.83 (active)
UniProt P60866 (lysine site: K75) | 1.91 (active)
IGSF3 (lysine site: K191) (UniProt O75054) | 4.16
ITGA2 (lysine site: K821) (UniProt P17301) | 3.08
UniProt Q15149 (lysine site: K4513) | 1.42 (active)
CAPZB (lysine site: K95) (UniProt P47756) | 3.24
LRP8 (lysine site: K420) (UniProt Q14114) | 0.962 (active)
NUCB1 (lysine site: K177) (UniProt Q02818) | 1.71 (active)
NUCB1 (lysine site: K364) (UniProt Q02818) | 2.75
RDX (lysine site: K556) (UniProt P35241) | 1.52 (active)
EPHA7 (lysine site: K272) (UniProt Q15375) | 2.33
PDIA3 (lysine site: K129) (UniProt P30101) | 1.94 (active)
SDCBP (lysine site: K124) (UniProt O00560) | 1.6 (active)
PA2G4 (lysine site: K288) (UniProt Q9UQ80) | 0.997 (active)
C3 (lysine site: K1546) (UniProt P01024) | 4.18
